# Experimental data: PubChem BioAssay AID504546 (Broad Institute, 2011)
# Records with an inconclusive call do not appear. The source made the active and inactive calls.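 How the source made its calls: active means every repeat run fits a falling-signal curve with half-maximal potency within ten times top tested dose; inconclusive means runs disagree, or flat moderate drop, or poor fit; inactive means every run inactive, including signal moving upward.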
# Test: ADP-Glo luciferase signal interference – biochemical, luminescence, cherry-picked samples, set 2, artefact control for CDK5 inhibitor project, dose response (AID 504546)
# Details: ADP-Glo detection reagent counter screen, 5 uM ADP; series mostly up to 30 µM
row,Structure (SMILES),outcome
1,COc1cc(OC)cc(C(=O)NNC(=O)c2ccccn2)c1,inactive
2,CN(C)N1C(N)=C(C#N)C(c2cccs2)C2=C1CCCC2=O (stereo unspecified),inactive
3,O=C1NC(=O)C(c2ccccc2[N+](=O)[O-])=C1Nc1ccc(O)c(Cl)c1,inactive
4,COc1ccc(Nc2nc(N)c(C(=O)c3ccc(OC)cc3)s2)cc1,inactive
5,Oc1ccc(/C=N/Nc2cccc(Cl)n2)c(O)c1,inactive
6,COc1cccc(C(=O)c2sc(NC(C)C)nc2N)c1,inactive
7,NC(=S)N/N=C/c1c(O)c(Br)cc2oc3c(c12)CCCC3,inactive
8,Cc1ccc2nc(Cl)c(C#N)cc2c1,inactive
9,O=[N+]([O-])c1ccc2c(c1)-c1ccccc1C2=NO,inactive
10,Cc1nn(-c2nccs2)c2c1C(=O)CC(C)(C)C2Br (stereo unspecified),inactive
11,Oc1cccc(C=NNc2ccccn2)c1,inactive
12,COc1ccc2nc(C)cc(Nc3ccc(C)cc3)c2c1,inactive
13,Clc1cncc(Cl)c1N/N=C/c1ccccc1,inactive
14,COc1ccc(Nc2nccc(-c3cccc(N)c3)n2)cc1,inactive
15,COc1ccc2nc3c(cc2c1)c(NC(=O)C1CCCO1)nn3CC(C)C (stereo unspecified),inactive
16,Oc1ccc(/C=N/Nc2ccc(C(F)(F)F)cn2)c(O)c1,inactive
17,C=CCNC(=O)c1n[nH]c2c1CC(C(C)(C)CC)CC2 (stereo unspecified),inactive
18,COc1ccc(C(=O)c2sc(Nc3ccccc3)nc2N)cc1,inactive
19,O=C(O)c1ccc(N/N=C/c2ccc(C(F)(F)F)cc2)cc1,inactive
20,Fc1ccccc1/C=N/Nc1ncnc2nc[nH]c12,inactive
21,COc1ccc2nc3c(cc2c1)c(NC(=O)c1cccs1)nn3CC(C)C,inactive
